Assay results published in the supplement of paper PMC7695840.
Counter-ions that a name gives are not always drawn.

What was measured:
[1] = tested on: Staphylococcus aureus MW2 delta-mecA (mecA-); assay: normalized GFP fluorescence (growth of mecA- strain) (fraction of control range); higher = more growth of mecA- strain; conditions: compound concentration: 150 uM; cefoxitin: subinhibitory; fluorescent label: GFP
In short: (§1)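 Two pre-induced S. aureus MW2 strains, one with the gene labeled by DsRed and one lacking it labeled by GFP, were mixed 1:1 in LB with a subinhibitory antibiotic dose set daily. The mix went at 5 µL/well onto 150 μM compound (1.5% DMSO) in 1536-well plates, single replicate, and grew unshaken 20 h at 37 °C, 90% humidity. DsRed (540/590) and GFP (485/520) values were scaled per plate between single-strain control medians, and plates with high untreated ratios or rows with DsRed/GFP >10 were left out.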

[2] = tested on: Staphylococcus aureus MW2 (mecA+); assay: normalized DsRed fluorescence (growth of mecA+ strain) (fraction of control range); higher = more growth of mecA+ strain; conditions: compound concentration: 150 uM; cefoxitin: subinhibitory; fluorescent label: DsRed
In short: as §1

SMILES | normalized GFP fluorescence [1] | normalized DsRed fluorescence [2]
C[N+]1(C)[C@@H]2CC[C@H]1C[C@@H](OC(=O)C(CO)c1ccccc1)C2 (stereo partly drawn) | 0.479 | 0.574
Oc1cccc2cccnc12 | 0.00976 | 0.0478
C=CCN1CC[C@]23c4c5ccc(O)c4O[C@H]2C(=O)CC[C@@]3(O)[C@H]1C5 | 0.642 | 0.643
CC[C@@H](CO)NC(=O)[C@@H]1C=C2c3cccc4c3c(cn4C)C[C@H]2N(C)C1 | 0.269 | 0.713
CN1CCN(C(=O)O[C@H]2c3nccnc3C(=O)N2c2ccc(Cl)cn2)CC1 | 0.334 | 0.793
O=c1n(Cl)c(=O)n(Cl)c(=O)n1Cl | 0.337 | 0.35
CNC(=O)Oc1ccc2c(c1)[C@]1(C)CCN(C)[C@@H]1N2C | 0.574 | 0.687
Cn1c(CCCC(=O)O)nc2cc(N(CCCl)CCCl)ccc21 [Bendamustine HCL] | 0.659 | 0.83
COP(=O)(OC)C(O)C(Cl)(Cl)Cl (stereo not drawn) | 0.2 | 0.658
COC(=O)C(c1ccccc1)C1CCCCN1 (stereo not drawn) | 0.277 | 0.737
O=C(O)CCCc1ccc(N(CCCl)CCCl)cc1 | 0.418 | 1.38
C[C@]12CC[C@H]3[C@@H](CC[C@@]45O[C@@H]4C(O)=C(C#N)C[C@]35C)[C@@H]1CC[C@@H]2O | 0.134 | 1.06
O=C(O[C@H]1C[C@H]2CC[C@@H](C1)[N+]21CCCC1)C(O)(c1ccccc1)c1ccccc1 [Trospium chloride (Sanctura)] | 0.723 | 0.453
C[C@@H]1O[C@@H](O[C@@H]2C=C3CC[C@@H]4[C@H](CC[C@]5(C)[C@@H](c6ccc(=O)oc6)CC[C@]45O)[C@@]3(C)CC2)[C@H](O)[C@H](O)[C@H]1O | 0.198 | 0.926
Cl[C@H]1[C@H](Cl)[C@@H](Cl)[C@@H](Cl)[C@H](Cl)[C@H]1Cl | 0.612 | 0.538
C=C1C[C@@H]2[C@H](CC[C@]3(C)C(=O)CC[C@@H]23)[C@@]2(C)C=CC(=O)C=C12 [Exemestane] | 0.367 | 0.545
CNc1ccc(C(=O)CC(O)CCC(C)C2OC(=O)CC(O)CC(=O)CC(O)CC(O)CC(O)CC(O)CC3(O)CC(O)C(C(=O)OC)C(CC(O[C@@H]4O[C@H](C)[C@@H](O)[C@H](N)[C@@H]4O)/C=C/C=C/C=C/C=C/C=C/C=C/C=C/C2C)O3)cc1.COC(=O)C1C(O)CC2(O)CC(O)CC(O)CC(O)CC(O)CC(=O)CC(O)CC(=O)OC(C(C)CCC(O)CC(=O)c3ccc(N)cc3)C(C)/C=C/C=C/C=C/C=C/C=C/C=C/C=C/C(O[C@@H]3O[C@H](C)[C@@H](O)[C@H](N)[C@@H]3O)CC1O2 (stereo partly drawn) | 0.675 | 0.626
C[C@]12CCC(=O)C(O)=C1CC[C@@H]1[C@@H]2CC[C@]2(C)C(=O)CC[C@@H]12 [Formestane] | 0.477 | 0.7
CC(C)C[C@H]1C(=O)N2CCC[C@H]2[C@]2(O)O[C@](NC(=O)[C@@H]3C=C4c5cccc6[nH]c(Br)c(c56)C[C@H]4N(C)C3)(C(C)C)C(=O)N12 | 0.246 | 1.03
CNC(C)[C@H](O)c1ccccc1 (stereo partly drawn) | 0.353 | 0.809
N[C@@H]1C[C@H]1c1ccccc1.N[C@H]1C[C@@H]1c1ccccc1 | 0.546 | 0.701
CC(=O)O[C@H]1C[C@H](O[C@H]2[C@@H](O)C[C@H](O[C@H]3[C@@H](O)C[C@H](O[C@H]4CC[C@@]5(C)[C@H](CC[C@@H]6[C@@H]5C[C@@H](O)[C@]5(C)[C@@H](C7=CC(=O)OC7)CC[C@]65O)C4)O[C@@H]3C)O[C@@H]2C)O[C@H](C)[C@H]1O[C@@H]1O[C@H](CO)[C@@H](O)[C@H](O)[C@H]1O | 0.391 | 0.766
CN1[C@@H]2CC[C@H]1C[C@@H](OC(=O)[C@H](CO)c1ccccc1)C2 | 0.693 | 0.664
CCN(C(C)=O)c1cccc(-c2ccnc3c(C#N)cnn23)c1 | 0.782 | 0.598
CC(O)(CS(=O)(=O)c1ccc(F)cc1)C(=O)Nc1ccc(C#N)c(C(F)(F)F)c1 (stereo not drawn) [Bicalutamide (Casodex)] | 0.0167 | 0.707
C[N+]1([O-])[C@@H]2CC[C@H]1C[C@@H](OC(=O)C(CO)c1ccccc1)C2 (stereo partly drawn) | 0.483 | 1.24
CC(NC(C)(C)C)C(=O)c1cccc(Cl)c1 (stereo not drawn) [Amfebutamone (Bupropion)] | 0.395 | 0.602
C[C@H]1CNCCc2ccc(Cl)cc21 [Lorcaserin HCl] | 0.467 | 0.636
O=C1CC[C@@]2(O)[C@H]3Cc4ccc(O)c5c4[C@@]2(CCN3CC2CC2)[C@H]1O5 | 0.283 | 0.86
